# Unmarked numbers belong to inactive results. Records with an inconclusive call do not appear. Activity calls are given as the source filed them. Unless noted, calls come from the whole dose curve; as a rule, active = well fitted curve in the direction sought with a large enough effect; inconclusive = small, poorly fitted or top-dose-only effect, or another doubt; inactive = no such curve, though single readings can be large; an effect the other way counts as inactive or inconclusive.
# Legend:
# [1] = biological target: Bile acid receptor (Homo sapiens) (UniProt Q96RI1); test: qHTS assay for small molecule agonists of farnesoid X receptor signaling (AID 588527; calls by dose curve;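 note: series mostly up to about 77 µM; 0% = vehicle basal and 100% = reference agonist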); conditions: HEK293T FXR-UAS-bla, beta-lactamase ratio, 16 h; activation: stronger effect = higher value
# How it was run: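 FXR-UAS-bla HEK293T, 10% dialyzed FBS; cpds up to 92 uM titration, 16 h 37 C; CCF4 dye 2 h RT; fluorescence. Normalized to chenodeoxycholic acid 100 uM (100%) and DMSO (0%); Hill fit gives EC50, efficacy.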
# [2] = qHTS assay for small molecule agonists of the antioxidant response element (ARE) signaling pathway (AID 651741; active = well fitted activation curve with a large enough effect in the signal ratio; the % refers to the signal ratio; note: potency is the fitted concentration of half-maximal effect)
# How it was run: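 Seeding 2,000 ARE-bla HepG2 cells per well preceded a 5 h incubation at 37 C/5% CO2 and a 16 h compound exposure at 37 C. Beta-lactamase reporter activity was then quantified by fluorescence after 2 h with LiveBLAzer B/G FRET substrate.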
# [3] = qHTS assay for environmental chemicals that activate the Aryl hydrocarbon Receptor (AhR) signaling pathway (AID 651777); conditions: 1A2-DRE human hepatoma cells, luciferase, 24 h; activation: stronger effect = higher value; note: potency is the fitted concentration of half-maximal effect; nearly all actives have a fitted effect of over 15% in size
# How it was run: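 Measured luciferase activity, read 30 min after One-Glo addition at room temperature, from human hepatoma cells bearing a dioxin response element–CYP1A2 promoter reporter and exposed to compound for 24 hr at 37 C.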
# [4] = qHTS assay for small molecule agonists of the antioxidant response element (ARE) signaling pathway measured by Nrf2-dependant transcriptional activity (AID 720636; active = well fitted curve in the direction sought with a large enough effect in the repeat runs; an effect the other way counts as inactive or inconclusive; note: potency is the fitted concentration of half-maximal effect;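 for activation: HepG2 cells with an ARE-driven luciferase reporter; % of control where 0% means no effect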)
# How it was run: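 In HepG2 cells engineered with an Nrf2-responsive luciferase gene, ARE induction was quantified as luminescence after 16 hr compound treatment at 37 C.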
# [5] = biological target: Cytochrome P450 3A4 (Homo sapiens) (UniProt P08684); test: qHTS Assay for Activators of Cytochrome P450 3A4 (AID 885); note: nearly all actives have a fitted effect of over 65% in size
# How it was run: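 20nM CYP3A4 + 25uM Luciferin-PPXE (=KM), 200mM KPO4; cpd 10 min RT; NADPH regen, 60 min RT; stop w/ detection buffer, 20 min; luminescence. Normalized to 57 uM ketoconazole.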
# [6] = MultiTox-Fluor Cytotoxicity Assay - LYMP1-001 - Dead Cells (AID 946); note: potency is the fitted concentration of half-maximal effect
# How it was run: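 AC50 from Hill fit of concentration-response; data normalized to DMSO (basal) and 15 uM tetraoctylammonium bromide (100%). LYMP1-001 lymphoblastoid cells, 2500/well, 16 hr compound at 37 C; dead-cell protease fluorescence, Ex/Em 485/520.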
# [7] = MultiTox-Fluor Cytotoxicity Assay - LYMP1-001 - Live Cells (AID 947); note: potency is the fitted concentration of half-maximal effect
# [8] = MultiTox-Fluor Cytotoxicity Assay - LYMP1-002 - Dead Cells (AID 960); note: potency is the fitted concentration of half-maximal effect; nearly all actives have a fitted effect of over 60% in size
# How it was run: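 Acute cytotoxicity in a human lymphoblastoid line is scored as rising dead-cell protease signal after 16 hr exposure at 37 C, measured fluorometrically (485/520).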
# [9] = MultiTox-Fluor Cytotoxicity Assay - LYMP1-003 - Dead Cells (AID 961); note: potency is the fitted concentration of half-maximal effect; nearly all actives have a fitted effect of over 70% in size
# How it was run: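 Human lymphoblastoid LYMP1-003 cells (2500/well) were treated with compounds for 16 hr at 37 C in complete medium. Dead-cell protease release was read by bis-AAF-R110 fluorescence (Ex/Em 485/520). AC50 came from Hill fits, normalized to DMSO and 15 uM tetraoctylammonium bromide.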
# [10] = MultiTox-Fluor Cytotoxicity Assay - LYMP1-003 - Live Cells (AID 962);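 note: potency is the fitted concentration of half-maximal effect; cells exposed to compound for 16 hours at 37 °C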
# How it was run: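 Cells plated at 2500 per well and incubated 5 hr; compounds added and incubated 16 hr at 37 C; MultiTox-Fluor reagent added for 60 min at room temperature; fluorescence of liberated AFC measured at 405/510 nm.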
# [11] = Cell Viability - LYMP1-003 - Assay at 40 hr (AID 964); note: potency is the fitted concentration of half-maximal effect; nearly all actives have a fitted effect of over 60% in size
# How it was run: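 This qHTS cytotoxicity screen treats human lymphoblastoid cells (LYMP1-003) with compounds for 40 hr and quantifies cellular ATP via luciferase luminescence.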
# [12] = Cell Viability - LYMP2-004 (AID 966); note: potency is the fitted concentration of half-maximal effect; nearly all actives have a fitted effect of over 65% in size
# How it was run: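 Acute toxicity is scored as a concentration-dependent drop in intracellular ATP, quantified by luciferase luminescence, in human lymphoblastoid cells exposed to compound for 24 hr. AC50 derives from Hill-equation modelling.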
# [13] = Cell Viability - LYMP2-005 (AID 967); note: potency is the fitted concentration of half-maximal effect
# How it was run: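 Luciferase-based ATP quantitation served as the viability measure in human lymphoblastoid LYMP2-005 cells exposed to test compounds for 24 h at 37 C in complete culture medium. Potency (AC50) was obtained by fitting concentration-response curves with the Hill equation.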
# [14] = Cell Viability - LYMP2-013 (AID 970); note: potency is the fitted concentration of half-maximal effect; nearly all actives have a fitted effect of over 55% in size
# How it was run: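 Acute toxicity was measured in human lymphoblastoid cells (2500/well) exposed to compound titrations for 24 hr, with ATP luminescence (CellTiter-Glo) as read-out and AC50 fitted by Hill equation.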
# [15] = Cell Viability - LYMP2-019 (AID 973); note: potency is the fitted concentration of half-maximal effect; nearly all actives have a fitted effect of over 55% in size
# How it was run: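 Cells plated at 2500/well and allowed 5 hr at 37 C before compound addition. After 24 hr incubation, CellTiter-Glo reagent was added, plates sat 30 min at room temperature, and luminescence was recorded.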
# [16] = Cell Viability - LYMP2-021 (AID 974);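 note: potency is the fitted concentration of half-maximal effect; compound exposure lasts 24 hours at 37 °C; nearly all actives have a fitted effect of over 55% in size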
# How it was run: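 Concentration-response cytotoxicity in a human lymphoblastoid line: 24 hr treatment at 37 C in complete culture medium, tetraoctylammonium bromide as positive control, luminescent ATP quantitation as viability measure.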
# [17] = Cell Viability - LYMP2-025 (AID 976); note: potency is the fitted concentration of half-maximal effect
# How it was run: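 In qHTS format, LYMP2-025 lymphoblastoid cells in complete culture medium received compound for 24 hr; ATP-based CellTiter-Glo signal gave viability, with AC50 derived by Hill equation.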
# [18] = Cell Viability - LYMP2-002 (AID 977);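 note: potency is the fitted concentration of half-maximal effect; compound exposure lasted 24 h at 37 °C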
# How it was run: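 Cytotoxicity is scored as concentration-dependent loss of cellular ATP in a human lymphoblastoid line after 24 hr compound treatment at 37 C. AC50 is obtained by modelling concentration-response data with the Hill equation.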
# [19] = Cell Viability - LYMP2-006 (AID 978); note: potency is the fitted concentration of half-maximal effect; nearly all actives have a fitted effect of over 60% in size
# How it was run: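 In this cytotoxicity screen, the human lymphoblastoid line grew in complete medium with test compounds for 24 hr at 37 C. Cellular ATP served as the viability signal.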
# [20] = Cell Viability - LYMP2-007 (AID 979);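 note: potency is the fitted concentration of half-maximal effect; cells exposed to compound for 24 h before reading; nearly all actives have a fitted effect of over 60% in size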
# How it was run: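 Acute toxicity is scored as a concentration-dependent fall in intracellular ATP in human lymphoblastoid cells treated 24 hr at 37 C, measured by luciferase luminescence; Hill-equation modelling yields AC50.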
# [21] = Cell Viability - LYMP2-008 (AID 980)
# How it was run: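 Acute cytotoxicity is scored as concentration-dependent loss of cellular ATP in a human lymphoblastoid line after 24 hr treatment at 37 C. ATP is quantified by luciferase luminescence.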
# [22] = Cell Viability - LYMP2-010 (AID 981); note: potency is the fitted concentration of half-maximal effect; nearly all actives have a fitted effect of over 55% in size
# How it was run: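 Acute toxicity is scored as a concentration-dependent loss of cellular ATP in human lymphoblastoid cells after 24 hr compound exposure in complete medium. Tetraoctylammonium bromide is the positive control.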
# [23] = Cell Viability - LYMP2-012 (AID 982)
# [24] = Cell Viability - LYMP2-016 (AID 984)
# How it was run: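 Concentration-dependent ATP depletion measured in LYMP2-016 lymphoblastoid cells, 24 h, 37 C; luciferase-based luminescent detection; Hill-equation AC50.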
# [25] = Cell Viability - LYMP2-018 (AID 985);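 note: potency is the fitted concentration of half-maximal effect; compound exposure lasted 24 hr at 37 °C; nearly all actives have a fitted effect of over 50% in size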
# How it was run: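 Acute cytotoxicity is scored as a concentration-dependent drop in intracellular ATP after 24 hr exposure of the lymphoblastoid line in complete culture medium, measured by luciferase luminescence. Potency is expressed as AC50 from Hill modelling.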
# [26] = Cell Viability - LYMP2-020 (AID 986)
# How it was run: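 Acute cytotoxicity in a human lymphoblastoid line is scored as a concentration-dependent fall in cellular ATP after 24 hr at 37 C in complete medium. The positive control is tetraoctylammonium bromide, and potency is given as Hill-fit AC50.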
# [27] = Cell Viability - LYMP2-026 (AID 989); note: potency is the fitted concentration of half-maximal effect; nearly all actives have a fitted effect of over 50% in size
# How it was run: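 Concentration-dependent loss of intracellular ATP in human lymphoblastoid cells after 24 hr at 37 C, quantified by luciferase luminescence. AC50 derived from standard Hill equation.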
# [28] = Cell Viability - LYMP1-002 - Assay at 40 hr (AID 994)
# How it was run: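 Viability in the human lymphoblastoid line was measured as intracellular ATP via CellTiter-Glo after 40 hr compound exposure. Tetraoctylammonium bromide served as positive control.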
# [29] = qHTS assay for small molecule antagonists of the retinoid-related orphan receptor gamma (ROR-gamma) signaling pathway - cell viability counter screen (AID 720652; active = well fitted curve in the direction sought with a large enough effect in the repeat runs; an effect the other way counts as inactive or inconclusive;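 note: potency is the fitted concentration of half-maximal effect; compound exposure lasted 16 hr before ATP read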)
# How it was run: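 Cytotoxicity is quantified via intracellular ATP (CellTiter-Glo luminescence) in doxycycline-induced CHO ROR response element-luciferase reporter cells treated with compound for 16 hr at 37 C, 5% CO2.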
# [30] = qHTS assay for small molecule agonists of the antioxidant response element (ARE) signaling pathway measured by Nrf2-dependant transcriptional activity - cell viability counter screen (AID 720653; active = well fitted curve in the direction sought with a large enough effect in the repeat runs; an effect the other way counts as inactive or inconclusive; note: potency is the fitted concentration of half-maximal effect); conditions: ARE-bla HepG2 viability, CellTiter-Glo ATP luminescence, 16 h; max response: stronger effect = lower value
# How it was run: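 Cytotoxicity counter screen: intracellular ATP quantified by CellTiter-Glo luminescence in the same ARE-bla HepG2 plates, after 16 h compound exposure and a 2 h beta-lactamase substrate step.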
# Chain of Bile acid receptor (Homo sapiens) (Q96RI1 whole entry, looked up): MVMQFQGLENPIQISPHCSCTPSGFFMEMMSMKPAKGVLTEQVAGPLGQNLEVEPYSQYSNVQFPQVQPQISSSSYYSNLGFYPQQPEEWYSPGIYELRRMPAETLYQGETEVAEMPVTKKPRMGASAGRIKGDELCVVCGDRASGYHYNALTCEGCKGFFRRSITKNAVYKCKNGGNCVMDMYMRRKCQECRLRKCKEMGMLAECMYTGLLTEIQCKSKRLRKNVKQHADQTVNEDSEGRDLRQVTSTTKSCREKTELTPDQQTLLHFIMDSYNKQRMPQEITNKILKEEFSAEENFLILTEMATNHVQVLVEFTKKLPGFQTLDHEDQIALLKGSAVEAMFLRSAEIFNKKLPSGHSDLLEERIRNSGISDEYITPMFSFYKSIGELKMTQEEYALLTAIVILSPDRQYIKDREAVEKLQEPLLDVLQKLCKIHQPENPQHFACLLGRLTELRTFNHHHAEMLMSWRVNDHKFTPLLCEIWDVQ
# Chain of Cytochrome P450 3A4 (Homo sapiens) (P08684 whole entry, looked up): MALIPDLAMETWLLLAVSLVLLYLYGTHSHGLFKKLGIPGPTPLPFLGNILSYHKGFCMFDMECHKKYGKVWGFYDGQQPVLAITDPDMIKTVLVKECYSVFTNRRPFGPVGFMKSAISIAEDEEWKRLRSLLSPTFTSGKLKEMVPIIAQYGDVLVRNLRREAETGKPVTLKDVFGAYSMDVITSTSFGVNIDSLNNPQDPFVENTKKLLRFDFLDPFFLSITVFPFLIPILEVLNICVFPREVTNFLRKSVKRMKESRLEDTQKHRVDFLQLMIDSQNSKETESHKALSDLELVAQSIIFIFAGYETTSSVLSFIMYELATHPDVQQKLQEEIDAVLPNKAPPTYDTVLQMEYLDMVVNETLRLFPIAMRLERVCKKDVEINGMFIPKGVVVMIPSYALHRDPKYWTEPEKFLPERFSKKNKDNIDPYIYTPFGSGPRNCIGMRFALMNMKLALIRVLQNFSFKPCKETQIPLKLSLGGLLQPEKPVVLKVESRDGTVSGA
smiles,measurement,setting,value
c1ccc2cc3c(ccc4ccccc43)cc2c1,activation,[1],2.13%
same,Potency,[2],12.2 µM (active)
same,Potency,[3],22.4 µM (active)
same,Potency,[4],30.6 µM (active)
CC/C(=C(\c1ccccc1)c1ccc(OCCN(C)C)cc1)c1ccc(O)cc1,Potency,[5],inactive
same,Potency,[6],50.1 µM (active)
same,Potency,[7],50.1 µM (active)
same,Potency,[8],31.6 µM (active)
same,Potency,[9],50.1 µM (active)
same,Potency,[10],50.1 µM (active)
same,Potency,[11],50.1 µM (active)
same,Potency,[12],50.1 µM (active)
same,Potency,[13],50.1 µM (active)
same,Potency,[14],50.1 µM (active)
same,Potency,[15],50.1 µM (active)
same,Potency,[16],50.1 µM (active)
same,Potency,[17],50.1 µM (active)
same,Potency,[18],50.1 µM (active)
same,Potency,[19],39.8 µM (active)
same,Potency,[20],50.1 µM (active)
same,Potency,[21],50.1 µM (active)
same,Potency,[22],50.1 µM (active)
same,Potency,[23],50.1 µM (active)
same,Potency,[24],50.1 µM (active)
same,Potency,[25],39.8 µM (active)
same,Potency,[26],50.1 µM (active)
same,Potency,[27],39.8 µM (active)
same,Potency,[28],50.1 µM (active)
same,activation,[1],1.2%
same,Potency,[4],inactive
same,Potency,[29],75 µM (active)
same,Potency,[30],70.8 µM (active)
